According to PubChem BioAssay (Tox21):
Inconclusive results are not listed. Calls of active or inactive are those of the source. Unless noted, calls come from the whole dose curve; as a rule, active = well fitted curve in the direction sought with a large enough effect in the repeat runs; inconclusive = weak or mixed curves; inactive = no such curve, though single readings can be large; an effect the other way counts as inactive or inconclusive.

How the values were obtained:
[1] = qHTS assay for small molecule agonists of the p53 signaling pathway (AID 651631; calls by dose curve; note: nearly all actives have a fitted effect of over 15% in size)
Method in brief: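 HCT-116 cells carrying a stable p53 response element–beta-lactamase reporter were plated, rested 5 h at 37 °C, then exposed to compound in DMSO for 16 h at 37 °C; reporter activity was read as FRET substrate fluorescence after 2 h at room temperature.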

[2] = qHTS assay for small molecules that induce genotoxicity in human embryonic kidney cells expressing luciferase-tagged ATAD5 (AID 651632); note: nearly all actives have a fitted effect of over 15% in size
Method in brief: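 Cells were seeded at 2,000 per well, dosed with compound, and incubated 16 hr at 37C in 5% CO2. Luciferase activity was then quantified after a 30 min room-temperature incubation with Amplite.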

[3] = qHTS assay for small molecules that induce genotoxicity in human embryonic kidney cells expressing luciferase-tagged ATAD5 - cell viability (AID 651634; calls by dose curve; note: nearly all actives have a fitted effect of over 25% in size)
Method in brief: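 Cells (HEK293T, luciferase-tagged ATAD5) are seeded at 2,000 per well, dosed with compound or DMSO vehicle, and incubated 15.5 hr at 37C and 5% CO2. CellTiter-Fluor is added for 30 min before fluorescence is measured.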

[4] = qHTS assay for small molecule disruptors of the mitochondrial membrane potential - cell viability (AID 720634; calls by dose curve;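 note: human HepG2 liver cancer cells; series mostly up to about 83 µM; nearly all actives have a fitted effect of over 20% in size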)
Method in brief: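 Cytotoxicity was measured by ATP quantitation in HepG2 wells that had first been treated with compound for 1 hr and stained with m-MPI dye; CellTiter-Glo incubation was 30 min at room temperature.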

[5] = qHTS assay for small molecule disruptors of the mitochondrial membrane potential (AID 720635)
Method in brief: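 HepG2 cells exposed to compound 1 hr at 37C, then Mito-MPS dye 30 min. Ratio read of aggregate (540/590 nm) versus monomer (490/535 nm) fluorescence.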

[6] = qHTS assay to test for compound auto fluorescence at 590 nm (red) in HepG2 cells (AID 720674)
Method in brief: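 Fluorescence at 590 nm emission following 540 nm excitation was recorded from HepG2 wells one hour after compound transfer, with DMSO-only wells as vehicle and Rose Bengal sodium equivalency as the scale.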

[7] = qHTS assay to test for compound auto fluorescence at 535 nm (green) in HepG2 cells (AID 720675)
[8] = qHTS assay to test for compound auto fluorescence at 460 nm (blue) in HEK293 cells (AID 720678)
Method in brief: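 Intrinsic compound fluorescence is recorded in live HEK293 cultures after overnight incubation at 37C, 5% CO2, using excitation 405 nm and emission 460 nm. Values are referenced to triamterene.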

[9] = qHTS assay to test for compound auto fluorescence at 590 nm (red) in HEK293 cells (AID 720679)
Method in brief: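 Red autofluorescence, HEK293 cells: 2,000 cells/well; attach 4-5 hr 37C; add 23 nL cpd or DMSO; incubate o/n 37C 5% CO2; read Ex540/Em590; Rose Bengal sodium reference.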

[10] = qHTS assay to test for compound auto fluorescence at 460 nm (blue) in HEK293 cell free culture (AID 720681)
Method in brief: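 Compounds were added to cell-free DMEM with 10% FBS and fluorescence read directly. The blue channel used 405 nm excitation and 460 nm emission, with triamterene as the reference fluorophore.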

[11] = qHTS assay to test for compound auto fluorescence at 535 nm (green) in HEK293 cell free culture (AID 720682)
Method in brief: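 Read-out: 485/535 nm fluorescence intensity, calibrated against fluorescein. Medium only (DMEM + 10% FBS, no cells); test compound or DMSO vehicle added by pintool before plate reading.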

[12] = qHTS assay to test for compound auto fluorescence at 590 nm (red) in HEK293 cell free culture (AID 720683)
Method in brief: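 Cell-free wells of DMEM with 10% FBS received compound, and intrinsic fluorescence was read at excitation/emission 540/590 nm. Values expressed as equivalence to Rose Bengal sodium.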

[13] = qHTS assay to test for compound auto fluorescence at 590 nm (red) in HepG2 cell free culture (AID 720684)
Method in brief: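 Rose Bengal sodium served as the reference for red signal. Test compounds were dispensed into serum-containing MEM (10% FBS) without cells, and plates were read at 540/590 nm.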

[14] = qHTS assay to test for compound auto fluorescence at 460 nm (blue) in HepG2 cell free culture (AID 720685)
Method in brief: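 Cell-free plates of MEM plus 10% FBS received 23 nL compound or DMSO vehicle; blue-channel (405/460 nm) intensity scored against triamterene as reference fluorophore.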

[15] = qHTS assay to test for compound auto fluorescence at 535 nm (green) in HepG2 cell free culture (AID 720686)
[16] = qHTS assay to test for compound auto fluorescence at 460 nm (blue) in HepG2 cells (AID 720687)
Method in brief: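 HepG2 cells in MEM with 10% FBS, attached overnight at 37 C, were exposed to compound or DMSO for 1 hr at 37 C, 5% CO2. Blue fluorescence was read at 405/460 nm, with triamterene as reference fluorophore.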

[17] = qHTS assay to test for compound auto fluorescence at 535 nm (green) in HEK293 cells (AID 720680)
[18] = qHTS assay for small molecule agonists of the p53 signaling pathway - cell viability (AID 651633; calls by dose curve; note: series mostly up to about 83 µM; nearly all actives have a fitted effect of over 30% in size)
Method in brief: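 p53RE-bla cells were treated with compound for 16 hours at 37 C. Cytotoxicity was then measured as CellTiter-Glo luminescence after 30 min at room temperature.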

[19] = biological target: Glucocorticoid receptor (Homo sapiens) (UniProt P04150); test: qHTS assay to identify small molecule agonists of the glucocorticoid receptor (GR) signaling pathway (AID 720691; active = well fitted activation curve with a large enough effect in the signal ratio in the repeat runs, not every such curve was filed as active; the % refers to the signal ratio)
Glucocorticoid receptor (Homo sapiens), sequence (P04150 whole entry, looked up): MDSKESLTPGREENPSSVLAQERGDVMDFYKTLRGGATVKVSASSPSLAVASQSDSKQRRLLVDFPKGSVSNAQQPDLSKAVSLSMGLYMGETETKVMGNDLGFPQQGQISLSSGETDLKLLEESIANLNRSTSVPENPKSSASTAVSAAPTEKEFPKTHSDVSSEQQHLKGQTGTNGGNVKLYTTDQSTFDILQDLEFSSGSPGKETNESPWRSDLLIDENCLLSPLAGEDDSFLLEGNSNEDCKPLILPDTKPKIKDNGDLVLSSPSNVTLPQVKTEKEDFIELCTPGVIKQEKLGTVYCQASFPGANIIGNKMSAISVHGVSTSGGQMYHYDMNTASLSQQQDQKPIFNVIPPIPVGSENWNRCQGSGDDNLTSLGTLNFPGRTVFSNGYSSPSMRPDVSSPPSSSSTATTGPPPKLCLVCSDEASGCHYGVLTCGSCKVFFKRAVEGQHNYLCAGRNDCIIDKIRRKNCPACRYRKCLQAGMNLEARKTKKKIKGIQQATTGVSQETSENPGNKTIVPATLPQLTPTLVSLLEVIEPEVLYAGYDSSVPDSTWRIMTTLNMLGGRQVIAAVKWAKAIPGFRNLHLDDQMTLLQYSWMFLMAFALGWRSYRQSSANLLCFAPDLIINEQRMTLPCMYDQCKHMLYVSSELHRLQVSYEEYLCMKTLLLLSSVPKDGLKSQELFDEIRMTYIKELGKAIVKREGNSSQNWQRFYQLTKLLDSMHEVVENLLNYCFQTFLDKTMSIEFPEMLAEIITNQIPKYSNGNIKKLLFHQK
Method in brief: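 Steps: seed GR-bla HeLa cells, incubate 4 h at 37 C/5% CO2; pin-transfer DMSO-dissolved compounds; incubate 18 h at 37 C; add LiveBLAzer B/G FRET substrate; after 2 h at room temperature, measure fluorescence.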

[20] = biological target: Glucocorticoid receptor (Homo sapiens) (UniProt P04150); test: qHTS assay to identify small molecule antagonists of the glucocorticoid receptor (GR) signaling pathway (AID 720692; active = well fitted inhibition curve with a large enough effect in the signal ratio in the repeat runs, not every such curve was filed as active; the % refers to the signal ratio)
Method in brief: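 Antagonism was scored as loss of dexamethasone-driven (5 nM final) reporter signal in HeLa cells bearing a glucocorticoid response element–beta-lactamase construct, after 18 h compound exposure at 37 C and 2 h FRET substrate loading.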
% is set by controls: 0 for no effect and ±100 for the full control effect.

CCOC(=O)[C@H](CCc1ccccc1)N[C@@H](C)C(=O)N1Cc2cc(OC)c(OC)cc2C[C@H]1C(=O)O
inactive: Potency [1] | Potency [2] | Potency [3] | Potency [4] | Potency [5] | outcome [6] | outcome [7] | outcome [8] | outcome [9] | outcome [10] | outcome [11] | outcome [12] | outcome [13] | outcome [14] | outcome [15] | outcome [16]

CC(C)CCCCCCc1ccc(OCCOCCO)cc1
inactive: Potency [1] | Potency [2] | Potency [3] | Potency [4] | Potency [5] | outcome [6] | outcome [7] | outcome [8] | outcome [9] | outcome [17] | outcome [10] | outcome [11] | outcome [12] | outcome [13] | outcome [15] | outcome [16]

CCC1(C)NC(=O)NC1=O (stereo not given)
inactive: Potency [1] | Potency [2] | Potency [18] | Potency [3] | Potency [4] | outcome [6] | outcome [7] | outcome [8] | outcome [9] | outcome [10] | outcome [11] | outcome [12] | outcome [13] | outcome [14] | outcome [15] | outcome [16]

COc1nc(C)nc(NC(=O)NS(=O)(=O)c2ccccc2OCCCl)n1
inactive: Potency [1] | Potency [2] | Potency [3] | Potency [4] | Potency [5] | outcome [6] | outcome [7] | outcome [8] | outcome [9] | outcome [17] | outcome [10] | outcome [11] | outcome [12] | outcome [13] | outcome [14] | outcome [15] | outcome [16] | Potency [19] | Potency [20]

COc1ccccc1OCC(O)COC(N)=O (stereo not given)
inactive: Potency [1] | Potency [2] | Potency [18] | Potency [3] | Potency [5] | fluorescence, relative to Rose Bengal [6] -0.267% [at 18.6 µM] | fluorescence, % of fluorescein control [7] 0.0143% [at 18.6 µM] | fluorescence, % of triamterene [8] 0.0837% [at 18.6 µM] | fluorescence, % of fluorescent control [9] 0.0645% [at 18.6 µM] | fluorescence, % of fluorescein [17] -0.023% [at 18.6 µM] | fluorescence, % of fluorescent control [10] 0.143% [at 18.6 µM] | activity change [11] 0.0183% [at 18.6 µM] | fluorescence, % of fluorescent control [12] -0.113% [at 18.6 µM] | fluorescence, % of Rose Bengal [13] 0.679% [at 18.6 µM] | fluorescence, % of fluorescent control [14] 0.0993% [at 18.6 µM] | fluorescence, % of fluorescein control [15] -0.0199% [at 18.6 µM] | fluorescence, % of fluorescent control [16] 0.0352% [at 18.6 µM] | Potency [19]

CC(C)CC(=O)OCc1ccccc1
inactive: Potency [1] | Potency [2] | Potency [3] | Potency [4] | Potency [5] | outcome [6] | outcome [7] | outcome [8] | outcome [9] | outcome [17] | outcome [10] | outcome [11] | outcome [12] | outcome [13] | outcome [14] | outcome [15] | outcome [16] | Potency [19] | Potency [20]

CCCCCCC
inactive: Potency [1] | Potency [18] | Potency [3] | Potency [4] | Potency [5] | outcome [6] | outcome [7] | outcome [8] | outcome [9] | outcome [17] | outcome [10] | outcome [11] | outcome [12] | outcome [13] | outcome [14] | outcome [15] | outcome [16] | Potency [19]

CCOc1ccccc1N
inactive: Potency [1] | Potency [2] | Potency [3] | Potency [4] | Potency [5] | outcome [6] | outcome [7] | outcome [8] | outcome [9] | outcome [17] | outcome [10] | outcome [11] | outcome [12] | outcome [13] | outcome [14] | outcome [15] | outcome [16] | Potency [19] | Potency [20]

COC(C)CCO (stereo not given)
inactive: Potency [1] | Potency [2] | Potency [18] | Potency [3] | outcome [6] | outcome [7] | outcome [8] | outcome [9] | outcome [17] | outcome [10] | outcome [11] | outcome [12] | outcome [13] | outcome [14] | outcome [15] | outcome [16]

C[C@@H](N)C(=O)O
inactive: Potency [1] | Potency [2] | Potency [18] | Potency [3] | Potency [4] | outcome [6] | outcome [7] | outcome [8] | outcome [9] | outcome [10] | outcome [11] | outcome [12] | outcome [13] | outcome [15] | outcome [16] | Potency [19] | Potency [20]

COc1ccccc1N1CCN(CCCNc2cc(=O)n(C)c(=O)n2C)CC1
inactive: Potency [1] | Potency [18] | Potency [3] | Potency [4] | Potency [5] | outcome [6] | outcome [7] | outcome [8] | outcome [9] | outcome [17] | outcome [10] | outcome [11] | outcome [12] | outcome [13] | outcome [14] | outcome [15] | outcome [16]

O=C1CCCc2ccccc21
inactive: Potency [1] | Potency [2] | Potency [3] | Potency [4] | Potency [5] | outcome [6] | outcome [7] | outcome [8] | outcome [9] | outcome [17] | outcome [10] | outcome [11] | outcome [12] | outcome [13] | outcome [14] | outcome [15] | outcome [16] | Potency [19] | Potency [20]
